Source: PubChem BioAssay (NCATS)
“And” between values parts separate entries of the source, which are not always exact repeats. Equal entries are not always repeated. Records with an inconclusive call do not appear. Entries that show only a call come without a potency. The source made the active and inactive calls. Unless noted, the call rests on the fitted dose curve; in most records, active means well fitted curve in the direction sought with a large enough effect; inconclusive means small, poorly fitted or top-dose-only effect, or another doubt; inactive means no such curve, though single readings can be large; an effect the other way counts as inactive or inconclusive.

Key:
[1] = biological target: Cytochrome P450 2D6 (Homo sapiens) (UniProt P10635); assay: Cytochrome P450 family 2 subfamily D member 6 (CYP2D6) small molecule antagonists: luciferase biochemical (cell-free) qHTS assay (AID 1645840; active means well fitted curve in the direction sought with a large enough effect in the repeat runs; an effect the other way counts as inactive or inconclusive; further: nearly all actives have a fitted effect of over 55% in size; further: potency means the concentration at half of the fitted maximal effect)
Chain of Cytochrome P450 2D6 (Homo sapiens) (P10635 whole entry, looked up): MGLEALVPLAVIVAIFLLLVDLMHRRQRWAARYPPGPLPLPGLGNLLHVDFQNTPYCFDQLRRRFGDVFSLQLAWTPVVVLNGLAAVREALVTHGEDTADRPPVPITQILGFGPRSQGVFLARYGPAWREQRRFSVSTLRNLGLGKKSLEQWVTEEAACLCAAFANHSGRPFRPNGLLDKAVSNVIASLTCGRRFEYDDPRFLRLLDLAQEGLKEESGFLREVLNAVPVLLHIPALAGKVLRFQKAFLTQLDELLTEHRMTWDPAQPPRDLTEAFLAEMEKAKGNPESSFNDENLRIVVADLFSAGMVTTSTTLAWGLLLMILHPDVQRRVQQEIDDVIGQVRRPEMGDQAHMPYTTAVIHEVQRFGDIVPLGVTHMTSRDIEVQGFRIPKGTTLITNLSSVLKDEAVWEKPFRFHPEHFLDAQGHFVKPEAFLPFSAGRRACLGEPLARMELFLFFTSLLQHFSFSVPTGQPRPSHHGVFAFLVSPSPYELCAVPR
In short: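 P450-Glo luminescent screen: recombinant CYP2D6 enzyme–proluciferin substrate mix preincubated with compound 10 min at room temperature, then NADPH regeneration added for 1 h at room temperature. Detection reagent added for 20 min; luciferin light read as relative luminescence units.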

[2] = biological target: Cytochrome P450 2C9 (Homo sapiens) (UniProt P11712); assay: Cytochrome P450 family 2 subfamily C member 9 (CYP2C9) small molecule antagonists: luciferase biochemical (cell-free) qHTS assay (AID 1645842; active means well fitted curve in the direction sought with a large enough effect in the repeat runs; an effect the other way counts as inactive or inconclusive; further: nearly all actives have a fitted effect of over 55% in size; further: potency means the concentration at half of the fitted maximal effect)
Chain of Cytochrome P450 2C9 (Homo sapiens) (P11712 whole entry, looked up): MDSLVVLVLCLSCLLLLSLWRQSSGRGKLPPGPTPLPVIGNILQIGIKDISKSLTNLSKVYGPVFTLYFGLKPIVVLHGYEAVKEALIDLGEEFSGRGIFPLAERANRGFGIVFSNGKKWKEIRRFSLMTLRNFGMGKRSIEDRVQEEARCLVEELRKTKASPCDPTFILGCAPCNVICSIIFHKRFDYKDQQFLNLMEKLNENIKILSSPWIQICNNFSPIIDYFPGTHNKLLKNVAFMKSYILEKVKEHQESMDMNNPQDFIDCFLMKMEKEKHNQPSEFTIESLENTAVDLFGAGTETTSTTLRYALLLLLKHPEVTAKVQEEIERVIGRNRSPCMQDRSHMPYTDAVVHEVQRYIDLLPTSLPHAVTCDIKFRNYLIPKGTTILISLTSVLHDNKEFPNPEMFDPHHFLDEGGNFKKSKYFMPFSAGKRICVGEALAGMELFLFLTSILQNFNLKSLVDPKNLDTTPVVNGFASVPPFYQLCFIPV
In short: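 Luminescence, after 20 min with luciferin detection reagent, reflected CYP2C9 turnover during a 1 h NADPH-driven reaction at 37C. Enzyme-substrate mix contained 0.4% bovine serum albumin and was preincubated with compound 10 min at room temperature.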

[3] = Primary qHTS for inhibitors of nuclear receptor binding SET domain protein 2 (NSD2) in an isogenic RCH-ACV NSD2 p.E1099K mutant (9B) (AID 1645876); further: nearly all actives have a fitted effect of over 70% in size; further: potency means the concentration at half of the fitted maximal effect
[4] = Primary qHTS for inhibitors of nuclear receptor binding SET domain protein 2 (NSD2) in an RCH-ACV wild type WT cells (2C) (AID 1645877); further: nearly all actives have a fitted effect of over 70% in size; further: potency means the concentration at half of the fitted maximal effect
[5] = biological target: Rap guanine nucleotide exchange factor 3 (Homo sapiens) (UniProt O95398); assay: Confirmatory qHTS for antagonist of cAMP-regulated guanine nucleotide exchange factor 3 (EPAC1) (AID 1645880); further: nearly all actives have a fitted effect of over 55% in size
Chain of Rap guanine nucleotide exchange factor 3 (Homo sapiens) (O95398 whole entry, looked up): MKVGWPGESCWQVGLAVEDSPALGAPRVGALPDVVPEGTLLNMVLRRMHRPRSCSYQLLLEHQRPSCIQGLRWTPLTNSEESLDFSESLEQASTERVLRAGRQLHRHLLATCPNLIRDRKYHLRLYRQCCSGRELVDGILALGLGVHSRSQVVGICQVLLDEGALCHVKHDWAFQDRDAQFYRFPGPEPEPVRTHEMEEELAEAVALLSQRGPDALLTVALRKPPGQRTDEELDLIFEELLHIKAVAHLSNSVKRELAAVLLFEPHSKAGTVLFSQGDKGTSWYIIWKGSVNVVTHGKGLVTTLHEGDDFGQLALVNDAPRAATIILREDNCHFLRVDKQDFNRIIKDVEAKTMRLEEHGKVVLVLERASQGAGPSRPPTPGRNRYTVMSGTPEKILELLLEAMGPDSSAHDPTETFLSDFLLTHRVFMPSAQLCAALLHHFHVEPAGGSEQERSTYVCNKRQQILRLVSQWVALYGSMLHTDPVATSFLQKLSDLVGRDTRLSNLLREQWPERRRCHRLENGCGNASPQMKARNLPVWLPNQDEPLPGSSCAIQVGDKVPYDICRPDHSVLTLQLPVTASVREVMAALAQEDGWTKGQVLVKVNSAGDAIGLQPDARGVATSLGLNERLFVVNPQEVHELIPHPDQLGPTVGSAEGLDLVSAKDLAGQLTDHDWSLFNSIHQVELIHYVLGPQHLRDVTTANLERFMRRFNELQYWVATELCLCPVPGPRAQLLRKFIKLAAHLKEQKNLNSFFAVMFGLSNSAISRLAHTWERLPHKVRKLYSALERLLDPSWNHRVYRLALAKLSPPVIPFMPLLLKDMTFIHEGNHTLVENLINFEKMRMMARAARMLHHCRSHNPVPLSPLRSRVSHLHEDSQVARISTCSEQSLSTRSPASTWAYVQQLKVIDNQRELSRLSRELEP
In short: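 Nucleotide exchange uses 100 nM EPAC1, 250 nM RAP1B-BODIPY-GDP and 50 uM GDP, with compounds in a concentration-titration series. After 5 min at room temperature, fluorescence (480 nm ex/540 nm em) is read every 5 min for 30 min. Data are normalized to control ATA and DMSO.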

[6] = biological target: Rap guanine nucleotide exchange factor 3 (Homo sapiens) (UniProt O95398); assay: Confirmatory qHTS for agonist of cAMP-regulated guanine nucleotide exchange factor 3 (EPAC1) (AID 1645881);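 further: EPAC1 catalysed release of BODIPY-GDP from Rap1B seen as fluorescence loss; nearly all actives have a fitted effect of over 75% in size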
[7] = biological target: Rap guanine nucleotide exchange factor 4 (Homo sapiens) (UniProt Q8WZA2); assay: Confirmatory qHTS for agonist of cAMP-regulated guanine nucleotide exchange factor 4 (EPAC2) (AID 1645884);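 further: nucleotide exchange releases bodipy-GDP from Rap1 and this lowers its fluorescence; nearly all actives have a fitted effect of over 65% in size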
Chain of Rap guanine nucleotide exchange factor 4 (Homo sapiens) (Q8WZA2 whole entry, looked up): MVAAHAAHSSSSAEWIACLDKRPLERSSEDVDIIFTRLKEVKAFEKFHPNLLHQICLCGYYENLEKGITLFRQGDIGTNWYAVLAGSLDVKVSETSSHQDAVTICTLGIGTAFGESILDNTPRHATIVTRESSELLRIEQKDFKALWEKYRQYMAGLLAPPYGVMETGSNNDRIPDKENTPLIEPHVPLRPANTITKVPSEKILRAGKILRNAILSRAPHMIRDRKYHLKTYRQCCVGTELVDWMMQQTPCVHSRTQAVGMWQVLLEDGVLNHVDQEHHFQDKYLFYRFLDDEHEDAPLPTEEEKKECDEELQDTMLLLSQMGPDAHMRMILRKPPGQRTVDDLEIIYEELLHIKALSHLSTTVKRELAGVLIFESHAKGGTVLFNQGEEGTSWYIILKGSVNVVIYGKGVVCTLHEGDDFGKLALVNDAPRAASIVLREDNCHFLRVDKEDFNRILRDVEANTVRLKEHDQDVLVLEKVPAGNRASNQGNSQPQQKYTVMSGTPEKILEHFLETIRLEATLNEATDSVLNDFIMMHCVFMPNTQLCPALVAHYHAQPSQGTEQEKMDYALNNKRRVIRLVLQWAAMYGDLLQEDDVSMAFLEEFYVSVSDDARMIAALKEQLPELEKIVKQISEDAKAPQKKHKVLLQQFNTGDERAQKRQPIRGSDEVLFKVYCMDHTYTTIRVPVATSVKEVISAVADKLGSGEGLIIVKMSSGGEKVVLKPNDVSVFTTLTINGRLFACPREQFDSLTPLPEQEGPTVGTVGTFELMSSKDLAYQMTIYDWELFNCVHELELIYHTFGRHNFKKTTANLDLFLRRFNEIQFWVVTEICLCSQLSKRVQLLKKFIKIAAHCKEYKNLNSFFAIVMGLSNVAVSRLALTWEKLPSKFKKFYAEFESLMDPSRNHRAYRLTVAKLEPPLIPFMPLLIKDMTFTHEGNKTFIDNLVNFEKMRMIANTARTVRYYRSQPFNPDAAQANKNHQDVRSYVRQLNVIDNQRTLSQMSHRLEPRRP

Papain (Carica papaya) = Papain (Carica papaya) (UniProt P00784); assay: Primary qHTS assay for inhibitors of the protease papain (AID 1645873);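 further: papain turnover of Z-FR-AMC read as the AMC fluorescence gain over 10 min; series mostly up to about 50 µM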
Chain of Papain (Carica papaya) (P00784 whole entry, looked up): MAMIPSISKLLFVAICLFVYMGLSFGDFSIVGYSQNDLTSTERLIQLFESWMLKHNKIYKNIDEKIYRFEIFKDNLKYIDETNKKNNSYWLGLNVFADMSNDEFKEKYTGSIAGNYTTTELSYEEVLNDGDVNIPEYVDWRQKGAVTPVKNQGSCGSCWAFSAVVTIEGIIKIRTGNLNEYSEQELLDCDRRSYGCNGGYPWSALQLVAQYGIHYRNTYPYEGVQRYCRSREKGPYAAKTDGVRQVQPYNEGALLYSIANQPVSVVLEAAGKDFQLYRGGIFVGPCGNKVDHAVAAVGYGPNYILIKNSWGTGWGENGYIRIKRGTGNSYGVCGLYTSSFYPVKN

[8] = biological target: N-terminal Xaa-Pro-Lys N-methyltransferase 1 (Homo sapiens) (UniProt Q9BV86); assay: Confirmatory qHTS for Inhibitors of N-terminal methyltransferase 1 (NTMT1): MTaseGlo Assay (AID 1645874);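 further: luminescence from SAH made as NTMT1 methylates SPKRIA peptide using SAM; series mostly up to about 100 µM; nearly all actives have a fitted effect of over 65% in size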
Chain of N-terminal Xaa-Pro-Lys N-methyltransferase 1 (Homo sapiens) (Q9BV86 whole entry, looked up): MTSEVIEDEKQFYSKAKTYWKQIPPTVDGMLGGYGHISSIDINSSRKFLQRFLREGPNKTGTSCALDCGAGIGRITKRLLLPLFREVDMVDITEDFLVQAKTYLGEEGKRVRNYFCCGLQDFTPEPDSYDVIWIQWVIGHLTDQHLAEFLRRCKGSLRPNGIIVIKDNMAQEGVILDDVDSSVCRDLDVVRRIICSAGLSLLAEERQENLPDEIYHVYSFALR
In short: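 Compounds are incubated with 125 nM NTMT1 and 100 uM SAM for 15 min before the SPKRIA peptide (1 uM) starts a 30 min room-temperature methylation. SAH is measured by coupled luciferase luminescence and curves fitted to a Hill equation.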

With `FC(F)OC(Cl)C(F)(F)F` (stereo not drawn) the Potency [1] was “inactive” and the Potency [2] was “inactive”.
In the case of `O=C(OC1C[C@@H]2CC3C[C@H](C1)N2CC3=O)c1c[nH]c2ccccc12` (stereo partly drawn), the Potency [1] is reported as 6.74 µM (active) and the Potency [2] is reported as 16.9 µM (active).
For `COC(=O)c1ccccc1O`, the Potency [1] was “inactive” and the Potency [2] was “inactive”.
In the case of `NC(=O)OCC(O)COc1ccc(Cl)cc1` (stereo not drawn), the Potency [1] is reported as “inactive” and the Potency [2] is reported as “inactive”.
For `Oc1cc(O)cc(O)c1`, the Potency [1] was “inactive” and the Potency [2] was “inactive”.
In the case of `CCC(Cc1c(I)cc(I)c(O)c1I)C(=O)O` (stereo not drawn), the Potency [1] is reported as “inactive” and the Potency [2] is reported as 10.7 µM (active).
In the case of `C[C@H]1O[C@@H](O[C@H]2[C@@H](O)C[C@H](O[C@H]3[C@@H](O)C[C@H](O[C@H]4CC[C@@]5(C)[C@H](CC[C@@H]6[C@@H]5C[C@@H](O)[C@]5(C)[C@@H](C7=CC(=O)OC7)CC[C@]65O)C4)O[C@@H]3C)O[C@@H]2C)C[C@H](O)[C@@H]1O`, the Potency [1] is reported as “inactive”, the Potency [2] is reported as “inactive” and the Potency [3] is reported as 40.9 nM (active) and 66.1 nM (active). For the same molecule, the Potency [4] was 51.5 nM (active) and 118 nM (active).
With `OCCOCCOCCO` the Potency [1] was “inactive” and the Potency [2] was “inactive”.
For `CC1(O)CCC(C(C)(C)O)CC1` (stereo not drawn), the Potency [1] was “inactive” and the Potency [2] was “inactive”.
In the case of `CN(C)CCCSc1ccccc1NC(=O)/C=C/c1ccccc1`, the Potency [1] is reported as 0.347 µM (active), the Potency [2] is reported as “inactive” and the Potency [3] is reported as “inactive”. For the same molecule, the Potency [4] was “inactive”.
In the case of `CCCCCCOC(=O)c1cccnc1`, the Potency [1] is reported as 10.7 µM (active) and the Potency [2] is reported as 15.1 µM (active).
For `O=C(CO)[C@@H](O)[C@H](O)[C@@H](O)C(=O)O`, the Potency [1] was “inactive” and the Potency [2] was “inactive”.
With `CC(C)[C@@H]1CC[C@@H](C)C[C@H]1OC(=O)c1ccccc1O` the Potency [1] was “inactive” and the Potency [2] was “inactive”.
With `C=C1[C@H](CO)[C@@H](O)C[C@@H]1n1cnc2c(=O)[nH]c(N)nc21` the Potency [1] was “inactive”, the Potency [2] was “inactive” and the Potency [3] was “inactive”. The Potency [4] was “inactive”.
For `C[C@H](CCCC(C)(C)O)[C@H]1CC[C@H]2[C@@H]3CC=C4C[C@@H](O)CC[C@]4(C)[C@H]3CC[C@]12C`, the Potency [1] was “inactive” and the Potency [2] was “inactive”.
With `Nc1nccs1` the Potency [1] was “inactive” and the Potency [2] was “inactive”.
In the case of `CC(C)(C)c1ccc(CN2CCN(C(c3ccccc3)c3ccc(Cl)cc3)CC2)cc1` (stereo not drawn), the Potency [1] is reported as “inactive”, the Potency [2] is reported as “inactive” and the Potency [4] is reported as “inactive”.
For `CN1c2c(nc(N)[nH]c2=O)NCC1CNc1ccc(C(=O)NC(CCC(=O)O)C(=O)O)cc1` (stereo not drawn), the Potency [1] was “inactive” and the Potency [2] was “inactive”.
For `CO/N=C(\C(=O)N[C@@H]1C(=O)N2C(C(=O)O)=C(C[N+]3(C)CCCC3)CS[C@H]12)c1csc(N)n1`, the Potency [1] was “inactive” and the Potency [2] was “inactive”.
For `CCC(O)c1ccccc1` (stereo not drawn), the Potency [1] was “inactive” and the Potency [2] was “inactive”.
For `CCCc1ccc(C(=O)O)cc1`, the Potency [1] was “inactive” and the Potency [2] was “inactive”.
With `CC(=O)NCCCS(=O)(=O)O` the Potency [1] was “inactive”, the Potency [2] was “inactive” and the Potency [3] was “inactive”. For the same molecule, the Potency [4] was “inactive”.
In the case of `CC(C)=CCC/C(C)=C/CC/C(C)=C/CC/C(C)=C/CC1=C(C)C(=O)c2ccccc2C1=O`, the Potency [2] is reported as 8.49 µM (active).
For `COC(=O)C(CN)c1c[nH]c2ccc(OC)cc12` (stereo not drawn), the Potency [2] was “inactive”.
With `O=C(O)Cc1cc(I)c(Oc2ccc(O)c(I)c2)c(I)c1` the Potency [3] was 20.5 µM (active).
With `COc1ccc(/C=C/C(=O)O)cc1` the outcome [5] was “inactive”, the outcome [6] was “inactive” and the outcome [7] was “inactive”.
In the case of `CN(C)CCOc1ccc(/C(=C(/CCCl)c2ccccc2)c2ccccc2)cc1`, the Potency [3] is reported as “inactive”.
For `C=CC(C)(O)CC/C=C(\C)CCC=C(C)C` (stereo not drawn), the outcome [6] was “inactive” and the outcome [7] was “inactive”.
For `N[C@@H](Cc1cc(I)c(Oc2ccc(O)c(I)c2)c(I)c1)C(=O)O`, the Potency [3] was “inactive” and the Potency [4] was “inactive”.
For `COc1ccc2c(c1)N(C[C@H](C)CN(C)C)c1ccccc1S2`, the outcome [5] was “inactive”, the outcome [6] was “inactive” and the outcome [7] was “inactive”.
With `Cn1c(O)c(N=NC(N)=S)c2ccccc21` the Potency [2] was 9.52 µM (active).
With `CCCCC[C@H](O)/C=C/[C@H]1[C@H](O)CC(=O)[C@@H]1CCCCCCC(=O)O` the Potency [3] was 0.0661 µM (active) and the Potency [4] was 20.9 µM (active).
For `CCC[C@@H]1C[C@@H](C(=O)N[C@@H]([C@H]2O[C@H](SC)[C@H](O)[C@@H](O)[C@H]2O)[C@H](C)Cl)N(C)C1`, the Potency [3] was “inactive” and the Potency [4] was “inactive”.
With `CC(C)Cc1ccc([C@@H](C)C(=O)NS(C)(=O)=O)cc1` the Potency [3] was “inactive” and the Potency [4] was “inactive”.
For `Oc1ccc(/C=C/c2cc(O)cc(O)c2)cc1`, the outcome (Papain (Carica papaya)) was “inactive”, the Potency [3] was 9.34 µM (active) and the Potency [4] was 18.8 µM (active) and 11.8 µM (active). The outcome [5] was “inactive”, the outcome [6] was “inactive” and the outcome [7] was “inactive”.
In the case of `O=C(NNCS(=O)(=O)O)c1ccncc1`, the outcome [5] is reported as “inactive”, the outcome [6] is reported as “inactive” and the outcome [7] is reported as “inactive”.
With `COc1cc(C)c(/C=C/C(C)=C/C=C/C(C)=C/C(=O)O)c(C)c1C` the outcome [8] was “inactive” and the Potency [4] was 18.6 µM (active).
With `CC(C)[C@@H](C)/C=C/[C@@H](C)[C@H]1CC[C@H]2/C(=C/C=C3\C[C@@H](O)CC[C@@H]3C)CCC[C@]12C` the outcome [5] was “inactive”, the outcome [6] was “inactive” and the outcome [7] was “inactive”.
For `CCOC(=O)Oc1c(OC)cc(C(=O)O[C@@H]2C[C@@H]3CN4CCc5c([nH]c6cc(OC)ccc56)[C@H]4C[C@@H]3[C@H](C(=O)OC)[C@H]2OC)cc1OC`, the outcome [5] was “inactive”, the outcome [6] was “inactive” and the outcome [7] was “inactive”.
For `NC[C@H]1O[C@H](O[C@H]2[C@H](O)[C@@H](O[C@H]3O[C@H](CO)[C@@H](O)[C@H](N)[C@H]3O)[C@H](N)C[C@@H]2N)[C@H](N)C[C@@H]1O`, the Potency [3] was “inactive” and the Potency [4] was “inactive”.
